# According to PubChem BioAssay AID504329 (Southern Research Specialized Biocontainment Screening …, 2011):
# The whole screen tested about 340,000 compounds, of which about 1,000 (0.29%) were called active. A selection follows. Measured potencies and affinities stand elsewhere. Unmarked numbers belong to inactive results. Cut-off read from the data, not from the text of the source: inconclusive = inhibition above about 27% without an active follow-up result; inactive = below that.
# Experiment: NS1A inhibition, H1N1 influenza, cell based functional assay (AID 504329)
# Settings: percent inhibition, at 12.5 µM, stronger effect = higher value
row,Compound,inhibition
1,CC(C)CC(OC(=O)c1cccs1)C(=O)NCC1CCCO1 (stereo not given),11.2%
2,COc1ccccc1N1CCN(C(=O)c2ccc(S(=O)(=O)N3CCCC3)cc2)CC1,4.29%
3,COc1ccc(NC(=O)COC(=O)CCc2ccc(S(=O)(=O)N3CCOCC3)cc2)cc1Cl,-1.5%
4,CCOC(=O)c1sc2nc(N3CCOCC3)c3c(c2c1N)CCC3,8.09%
5,Cc1ccc(CNC(=O)Cn2nnc3ccccc3c2=O)cc1,-3.7%
6,COC(=O)c1ccc(NC(=S)NC2CC(C)(C)NC(C)(C)C2)cc1,-11.7%
7,CCOC(=O)C1(CCCc2ccccc2)CCN(C(=O)c2cnn(CC)c2)CC1,0.777%
8,O=C(NC(=S)Nc1ccc(F)c([N+](=O)[O-])c1)c1ccccc1F,6.76%
9,COc1cc(/C=C/C(=O)OCC(=O)NCCN2C(=O)CSC2=O)ccc1OCC#N,1.99%
10,CC(C)CN(C(=O)CCC(=O)OCc1ccc(Cl)cc1Cl)c1c(N)n(CC(C)C)c(=O)[nH]c1=O,-1.56%
11,CCN(CC)c1ccc(N=Nc2nn(C)c(C)c2[N+](=O)[O-])cc1,9.15%
12,CCN(Cc1ccccc1)c1ccc(/C=N/NS(=O)(=O)c2ccc(C)c([N+](=O)[O-])c2)cc1,-1.19%
13,Cn1c2c(c(=O)n(C)c1=O)C(c1ccc(F)cc1)C(C#N)=C(N)O2 (stereo not given),-0.36%
14,Cc1cccc(/C=N/NC(=O)c2ccc(NC(=O)c3ccccc3C)cc2)n1,-6.91%
15,CCNC(=O)C(=O)N1CCC2(CC1)OCCN2S(=O)(=O)c1ccc(C)cc1,5.17%
16,CCC(=O)/C=C1\Sc2ccc(OC)cc2N1CCO,7.02%
17,CCC(/C=C1\Sc2ccc(OC)cc2N1CC)=C\c1sc2ccc(OC)cc2[n+]1CCCS(=O)(=O)[O-],-0.43%
18,O=C(COC(=O)/C=C/c1ccccc1[N+](=O)[O-])NC1CC1,0.04%
19,CCN(CC)Cc1ccccn1,0.25%
20,OCCN(Cc1ccccc1)Cc1ncccc1O,-15.6%
21,CCn1c(SCC(=O)NC(C)c2ccccc2)nc2ccccc21 (stereo not given),6.4%
22,COc1ccc(C(C)(C)C)cc1NC(=O)COC(=O)CSCc1c(C)noc1C,12.6%
23,COC(=O)C1=C(C(=O)OC)SC(=C2C(=S)C(C)(C)N(C(=O)C(C)C)c3ccccc32)S1,26.5%

row,Compound,inhibition
1,COC(=O)C1=C(C(=O)OC)SC(=C2C(=S)C(C)(C)N(C(=O)CC(C)C)c3ccccc32)S1,18.9%
2,CC(=O)C1=C(C)N(Cc2ccccc2)C(=O)N[C@H]1c1cccc(F)c1,-6.27%
3,CC(C)=C(NC(=O)c1ccccc1)C(=O)Nc1ccc(C(=O)O)cc1,-12.3%
4,O=C1C=C(O)c2cccc(O)c2C1=O,3.19%
5,O=C1C(=O)c2c(ccc3ccccc23)-c2ccccc21,0.1%
6,CC(=O)c1ccc(S(=O)(=O)N(CCCO)Cc2cc3cc4c(cc3[nH]c2=O)OCCO4)cc1,-6.83%
7,COCCNC(=S)Nc1ccc2nc(N3CCN(C)CC3)cc(C)c2c1,8.16%
8,O=C(CNS(=O)(=O)c1ccccc1)Nc1ccccc1Br,-10.4%
9,Cc1c(NC(=S)N/N=C/c2cc([N+](=O)[O-])ccc2O)c(=O)n(-c2ccccc2)n1C,2.17%
10,Cc1c(NC(=S)N/N=C/c2ccc(O)cc2)c(=O)n(-c2ccccc2)n1C,-9.33%
11,Cc1c(NC(=S)N/N=C/c2ccc(Br)cc2)c(=O)n(-c2ccccc2)n1C,0.4%
12,Cc1c(NC(=S)N/N=C/C=C/c2ccc([N+](=O)[O-])cc2)c(=O)n(-c2ccccc2)n1C,1.25%
13,CCCOc1ccc(/C=N/NC(=O)CSCc2ccc([N+](=O)[O-])cc2)cc1OCC,-9.68%
14,CC(C)CN(C(=O)C1CCCO1)C1CCS(=O)(=O)C1 (stereo not given),-6.34%
15,O=C(Oc1coc(CSc2ncccn2)cc1=O)c1cccs1,-4.51%
16,COC(=O)C1=C(CSc2nccn2C)NC(=O)NC1c1cc(C)ccc1C (stereo not given),1.93%
17,Cc1c(OC(C)C(=O)NCc2ccccn2)ccc2c3c(c(=O)oc12)CCCC3 (stereo not given),-4.86%
18,C=CCOc1ccc(/C=N/NC(=O)CC(=O)NC2CCCCC2)cc1,6.03%
19,CC1(C(=O)Nc2nc3ccc(S(C)(=O)=O)cc3s2)CC1(Cl)Cl (stereo not given),5.4%
20,O=C(O)c1cccc(NN=C2c3ccccc3-c3ccccc32)c1,10.1%
21,O=C(O)c1ccc(N=N/C(=N\Nc2ccc(C(=O)O)cc2)c2ccccc2)cc1,15.3%
22,CC(=O)c1cccc(NC(=O)CN2C(=O)NC(C)(c3ccc4c(c3)OCCCO4)C2=O)c1 (stereo not given),2.48%
